# From PubChem
# Most compounds without a hit are left out; they make up all but 2.4% or so of the library.
# FEN1 inh: qHTS Assay for the Inhibitors of Human Flap endonuclease 1 (FEN1). P39748. AID 588795, 2011. 0.35% of 390,000 active. Potency, µM (series often up to 114 µM), for inactives: at the top dose activity change, negative = inhibition, hits mostly inhibitors. Recombinant FEN1 flap cleavage, fluorescence, 15 min; also: % is scaled to controls: 0 for no effect and ±100 for the full control effect; nearly all actives have a fitted effect of over 65% in size
#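 Concentration–response screening of FEN1 (10 nM): 15 min compound preincubation at room temperature, reaction started with 50 nM substrate and read at 0 and 15 min. Corrected, normalized data were fitted by a four-parameter Hill equation.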
# POLI inh: qHTS for Inhibitors of Polymerase Iota; DNA polymerase iota (Homo sapiens), Q9UNA4; Pol iota fluorescent replication assay, 10 min; Potency, µM (series often up to 115 µM), for the others: at the top dose activity, negative = inhibition, most hits filed as inhibitors; 1% of 390,000 active
# Target sequence (Q9UNA4 whole entry, looked up): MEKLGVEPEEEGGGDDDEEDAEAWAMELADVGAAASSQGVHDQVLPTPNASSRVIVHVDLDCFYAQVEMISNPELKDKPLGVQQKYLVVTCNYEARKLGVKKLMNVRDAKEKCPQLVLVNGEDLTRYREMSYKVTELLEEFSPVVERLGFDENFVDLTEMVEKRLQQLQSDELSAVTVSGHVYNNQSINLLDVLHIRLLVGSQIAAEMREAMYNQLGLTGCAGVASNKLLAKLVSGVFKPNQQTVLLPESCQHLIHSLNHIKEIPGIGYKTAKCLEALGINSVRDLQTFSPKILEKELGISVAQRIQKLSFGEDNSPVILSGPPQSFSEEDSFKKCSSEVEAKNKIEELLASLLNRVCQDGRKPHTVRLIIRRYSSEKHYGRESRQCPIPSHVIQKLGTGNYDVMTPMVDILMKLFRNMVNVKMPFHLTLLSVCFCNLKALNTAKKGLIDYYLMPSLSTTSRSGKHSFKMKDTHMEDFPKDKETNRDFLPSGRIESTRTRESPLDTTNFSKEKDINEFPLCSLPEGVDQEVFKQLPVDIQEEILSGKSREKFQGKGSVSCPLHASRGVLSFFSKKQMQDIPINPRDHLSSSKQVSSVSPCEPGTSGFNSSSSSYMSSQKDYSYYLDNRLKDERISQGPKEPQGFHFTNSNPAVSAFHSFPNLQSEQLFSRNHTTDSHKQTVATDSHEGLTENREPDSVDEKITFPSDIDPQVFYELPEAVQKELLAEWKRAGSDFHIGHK
#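 Fluorescent replication assay read twice, at 0 min and 10 min after adding 50 nM (final) substrate. Enzyme (10 nM) and compounds were first incubated 15 min at room temperature; enzyme-free buffer wells were negative controls.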
# POLK inh: qHTS for Inhibitors of Polymerase Kappa; DNA polymerase kappa (Homo sapiens), Q9UBT6; purified Pol kappa, fluorescent DNA synthesis assay, 10 min; Potency, µM (doses to about 107 µM), without a hit: at the highest dose activity, negative = inhibition, usual class: inhibitors; 0.53% of 400,000 active; AID 588579, 2011; also: % is scaled to controls: 0 for no effect and ±100 for the full control effect
#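 50 nM final substrate added after 15 min RT preincubation of 10 nM Pol kappa with compound; fluorescence read at 0 and 10 min.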
# Pol eta inh: qHTS for Inhibitors of Polymerase Eta; 1.2% of 390,000 active; Potency, µM (top dose mostly 114 µM), for the others: at the highest dose activity change, negative = inhibition, actives largely listed as inhibitors; AID 588591, 2011; recombinant Pol eta, fluorescent DNA replication assay; also: % is scaled to controls: 0 for no effect and ±100 for the full control effect
#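 Pol eta (10 nM) was preincubated with compounds for 15 min at room temperature, after which fluorescent replication substrate (50 nM final) was added to start the reaction. Fluorescence was read kinetically at 0 and 10 min.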
# WRN helicase inh: qHTS for Inhibitors of WRN Helicase; Potency, µM (titrated, usually from 114 µM), inactives show top-dose activity change, negative = inhibition, usual class: inhibitors; WRN helicase unwinding, fluorescent forked duplex, kinetic; Bifunctional 3'-5' exonuclease/ATP-dependent helicase WRN (Homo sapiens), Q14191; AID 651768, 2012; 0.46% of 360,000 active; also: % is scaled to controls: 0 for no effect and ±100 for the full control effect; nearly all actives have a fitted effect of over 55% in size
#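 Kinetic fluorescence helicase assay: unwinding of a quenched forked DNA duplex (100 nM final) with 2 mM ATP final raises red fluorescence (525/598 nm). Compounds sat 15 min at room temperature with 20 nM WRN beforehand.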
# POLB inh: qHTS Assay for Inhibitors of DNA Polymerase Beta; Pol beta primer extension/strand displacement, fluorescence kinetic; AID 485314, 2010; Potency, µM (highest dose often 114 µM), inactives show top-dose activity change, negative = inhibition, most hits filed as inhibitors; 1.3% of 340,000 active; also: % is scaled to controls: 0 for no effect and ±100 for the full control effect
#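 Kinetic readout of DNA synthesis with strand displacement by Pol beta. Compound and 10 nM enzyme sit 15 min at room temperature; 50 nM substrate starts the reaction, read immediately and at 10 min.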
# * marks the source's active call; other numbers are inactive results; u = inconclusive; x = not tested or not shown; ! = not active in a repeat; [ ] = dose if it differs, or a comment. Calls follow the shape of the dose curve; as a rule, active = well fitted curve in the direction sought with a large enough effect; inconclusive = small, poorly fitted or top-dose-only effect, or another doubt; inactive = no such curve, though single readings can be large; an effect the other way counts as inactive or inconclusive. Potency is read from the fitted curve at half-maximal effect.
SMILES,FEN1 inh,POLI inh,POLK inh,Pol eta inh,WRN helicase inh,POLB inh
CN(C)c1ccc(/C=C/c2nc3ccccc3c(=O)n2-c2ccc(C(=O)O)cc2)cc1,-4%,u,u,25µM*,-5%[11.6 µM],-1%
Cc1ccc(-c2cc(C(=O)N/N=C/c3ccoc3)c3ccccc3n2)cc1,10%,-11%,14%,-15%,-5%,17%
O=C(CC1NCCNC1=O)Nc1cccc(F)c1 (configuration not stated),11%,-12%,-7%,-9%,x,-23%
Cc1ccc(C)c(-n2c(CCC(=O)O)ccc2-c2ccc(Cl)cc2)c1,8%,-16%,4%,14%,x,7.9µM*
Cc1ccc(C)c(N2CCN(C(=O)c3cc4c(=O)n(Cc5ccco5)ccc4nc3C)CC2)c1,-20%,4%,-2%,-8%,x,2%
CCCCCCCCCCCCCCOc1ccc(C(=O)O)o1,x,x,12µM*,x,x,x
Cc1ccc2nc(-c3ccc(-c4ccccn4)s3)cn2c1,-8%,u,-20%,-18%,u,40µM*
CC(C)[C@H](NC(=O)[C@H](CC(=O)O)NC(=O)CNC(=O)[C@@H](N)CCCN=C(N)N)C(=O)O,x,x,12%[60.1 µM],x,x,x
CC(=O)c1ccc(OCC(O)CN2CCN(CCN3C(=O)c4cccc5cccc(c45)C3=O)CC2)cc1 (configuration not stated),u,u,-35%,u,17%,14µM*
N#Cc1ccsc1NC(=O)CSc1nnnn1-c1ccc(O)cc1,-23%,u,0%,50µM*,u,u
Cc1ccc(NC(=O)CN2C(=O)N/C(=C/c3cc(C)n(-c4cccc(C(=O)O)c4)c3C)C2=O)cc1,-3%,45µM*,u,20µM*,u,10µM*
COC(=O)/C=C1\SC(=NC(=O)c2cccc([N+](=O)[O-])c2)NC1=O,6%,u,-11%,u,-16%,21%
N#C/C(=C(/O)c1ccco1)c1nc2ccccc2s1,-11%,53%,-20%,15%,-6%,-14%
Cc1ccc(NC(=O)c2cc3c(s2)CCCC3)cc1,6%,44%,-16%,-12%,-13%,3%
COc1ccc(C(=O)N(Cc2sccc2C)C2CCS(=O)(=O)C2)cc1Cl (configuration not stated),-3%,21%,14%,x,x,20%
CC[n+]1ccnc2ccccc21,u,-13%,-24%,x,x,x
Cc1ccc(Cn2c(=S)[nH]c3ccc(N4CCOCC4)cc3c2=O)o1,u,14µM*,u,-21%,u,6%
S=C(Nc1cccnc1)Nc1cccc2cnccc12,2%,u,2%,-19%,-24%,1%
CCn1c(SCC(=O)c2ccc(CNC(C)=O)o2)nnc1-c1cccs1,5%,u,-28%,u,-15%[57.1 µM],45µM*
COc1cc2cc(CNc3ccc(C)cc3)c(=O)n(CC(=O)Nc3ccc(F)cc3F)c2cc1OC,2%,26%,-20%,-20%,x,21%
CCCN1CN=C(Nc2nc3ccccc3o2)NC1,-4%,58%,3%,-16%,-6%,-7%
Cc1ccc(CNC(=O)c2nn(-c3ccc(Cl)cc3)nc2CO)cc1,-3%,4%,-23%,6%,x,9%
CC(=O)Nc1ccc(C(=O)OCC(=O)N2CCCC2=O)cc1,-2%,40%,-1%,-15%,-25%,x
COC1(OC)C=CC(=O)C=C1NC(=O)c1ccccc1OC(C)=O,-4%,10µM*,4%,6%,x,x
O=C(O)/C=C/C(=O)Nc1ccc(Cl)c(C(=O)O)c1,4%,u,-30%,45µM*,-2%,u
SMILES,FEN1 inh,POLI inh,POLK inh,Pol eta inh,WRN helicase inh,POLB inh
CCC1=Nc2cc(C(=O)NCCc3ccccc3)ccc2Sc2ccc(Cl)cc21,6%,11%,10%,-13%,x,2%
COc1cc(SC#N)ccc1N=Cc1c(C)[nH]n(-c2cccc3ccccc23)c1=O,0%,13µM*,-11%,-15%,u,9%
CCCS(=O)(=O)N1CCN(Cc2ccccc2OCC)CC1,-7%,7%,-9%,-3%,7%,89µM*
COc1cc(C(c2c(C)[nH][nH]c2=O)c2c(C)[nH][nH]c2=O)ccc1OS(=O)(=O)c1ccccc1,-4%,10µM*,-20%,-4%,-9%[57.1 µM],-11%
COc1ccc(NC(=O)CSC2=Nc3ccccc3C3=NC(CC(=O)NCc4ccc(F)cc4)C(=O)N23)cc1 (configuration not stated),15%,-9%,-5%[60.1 µM],16%,x,4%
CCOC(=O)C1=C(C)Nc2ccccc2N/C1=N\S(=O)(=O)c1cc(C(=O)O)ccc1Cl,11%,u,-22%,35µM*,-6%[11.6 µM],x
COc1ccc2ccc3c(c2c1)N=CC1(O3)N(C)c2ccccc2C1(C)C (configuration not stated),u,5µM*,-10%,-18%,79µM*,u
O=C1NC(=O)C(c2ccccc2[N+](=O)[O-])=C1Nc1ccc(O)c(Cl)c1,-11%,28µM*!,11µM*!,u,8%,11µM*
O=C(N/N=C/c1cccc(OC2CSC2)c1)c1ccccc1O,-7%,u,-31%,u,u,45µM*
CC[C@]12c3[nH]c4ccc(Cl)cc4c3CCN1C(=O)[C@@H](CC(=O)NCCCn1ccnc1)C[C@@H]2C(=O)N1CCN(C(=O)C2CC2)CC1,-1%,89µM*,14%,-6%,-1%[11.6 µM],x
CC(C)(C)OC(=O)NC(Cc1ccccc1)C(=O)NC1COC2CC(n3ccc(=O)[nH]c3=O)OC12 (configuration not stated),16%,3%,-1%,x,x,x
COc1ccc(CCNC(=O)CCc2c(C)nc3cc(-c4ccccc4OC)nn3c2C)c(OC)c1,-16%,12%,-12%,-13%,x,-27%
O=S(c1ccccc1O)S(=O)c1ccccc1O (configuration not stated),u,13µM*,u,22µM*,14µM*,x
COc1ccccc1/C=C/C1=NC(=C\C=C/c2ccccc2)/C(=O)O1,-16%,u,-14%[60.1 µM],u,-25%,20µM*
CCCCOC(=O)C1=C(C)NC(=O)NC1c1ccccc1 (configuration not stated),-10%,-11%,-9%,-5%,-7%,1%
